# Measured values taken from PubChem BioAssay (EPA / NIEHS).
# The source made the active and inactive calls. How the source made its calls: active means hit-call score of the fitted dose curve at least 0.9, where 1 is the maximum; inconclusive means response in the unintended direction; inactive means score below 0.9.
# Target: Peroxisome proliferator-activated receptor gamma (Homo sapiens) (UniProt P37231)
# Experiment: OT_PPARg_PPARgSRC1_1440: Odyssey Thera (OT) 24-hour Protein-Complementation Assay for Peroxisome Proliferator-activated Receptor Gamma/ SRC-1 Co-activator (AID 2283388);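 further: nuclear to cytoplasmic ratio of reconstituted Venus YFP fluorescence in fixed imaged cells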
# Method: OT_PPARg_PPARgSRC1_1440 is a cell-based assay that uses HEK293T, a human kidney cell line, with measurements taken at 24 hours after chemical dosing in a 384-well plate.OT_PPARg_PPARgSRC1_1440 is one of one assay component(s) measured or calculated from the OT_PPARg_PPARgSRC1_1440 assay. It is designed to make measurements of protein fragment complementation, a form of binding reporter, as detected with fluorescence intensity signals by Protein-fragment Complementation technology.Data from the assay component OT_PPARg_PPARgSRC1_1440 was analyzed into 1 assay endpoint. This assay endpoint, OT_PPARg_PPARgSRC1_1440, was analyzed in the positive analysis fitting direction relative to DMSO as the negative control and baseline of activity. Using a type of binding reporter, measures of receptor for gain-of-signal activity can be used to understand the binding at the pathway-level as they relate to the gene PPARG. Furthermore, this assay endpoint can be referred to as a primary readout, because the performed assay has only produced 1 assay endpoint. To generalize the intended target to other relatable targets, this assay endpoint is annotated to the nuclear receptor intended target family, where the subfamily is non-steroidal.
# The OT PPARg/SRC-1 assay assessed receptor-chemical interactions using a rapidly maturing, intensely fluorescent mutant of YFP known as Venus, rationally dissected into two separate fragments. The fragments were obtained as follows: first, fragments coding for YFP1 and YFP2 (corresponding to amino acid residues 1-158 and 159-239 of the full length YFP, respectively) were generated by oligonucleotide synthesis (Blue Heron Biotechnology), and then PCR mutagenesis was used to generate the mutant fragments IFP1 and IFP2. Fusion constructs were transfected into HEK293T cells with a (Gly4Ser)2 linker between the PPARg/SRC-1 and YFP fragment genes to facilitate complementation when interacting proteins bring fragments into close proximity. The construct is transiently transfected in HEK293T cells 48 hours prior to treatment with test compounds. Cells are seeded into optical quality 384-well poly-D-lysine coated plates in MEM alpha medium (Invitrogen) supplemented with 10 percent FBS (Gemini Bio-Products) 1 percent penicillin and 1 percent streptomycin, and grown in 37C incubator equilibrated to 5 percent CO2. Cells are allowed to adhere for 24 hours prior to treatment with compounds of interest or controls for 24 hours. Cells are fixed in 4 percent formaldehyde and stained with Draq5 (BioStatus) to identify cells and subcellular compartment boundaries prior to signal detection. 8 Images per well were acquired on an Evotec Opera at 2 wavelengths (488 and 635nm), and the ratio of fluorescence in the nucleus relative to fluorescence in the cytoplasm (N/C Ratio) in the 488nm channel was calculated for a minimum of 350 cells per image.
# Chain of Peroxisome proliferator-activated receptor gamma (Homo sapiens) (P37231 whole entry, looked up): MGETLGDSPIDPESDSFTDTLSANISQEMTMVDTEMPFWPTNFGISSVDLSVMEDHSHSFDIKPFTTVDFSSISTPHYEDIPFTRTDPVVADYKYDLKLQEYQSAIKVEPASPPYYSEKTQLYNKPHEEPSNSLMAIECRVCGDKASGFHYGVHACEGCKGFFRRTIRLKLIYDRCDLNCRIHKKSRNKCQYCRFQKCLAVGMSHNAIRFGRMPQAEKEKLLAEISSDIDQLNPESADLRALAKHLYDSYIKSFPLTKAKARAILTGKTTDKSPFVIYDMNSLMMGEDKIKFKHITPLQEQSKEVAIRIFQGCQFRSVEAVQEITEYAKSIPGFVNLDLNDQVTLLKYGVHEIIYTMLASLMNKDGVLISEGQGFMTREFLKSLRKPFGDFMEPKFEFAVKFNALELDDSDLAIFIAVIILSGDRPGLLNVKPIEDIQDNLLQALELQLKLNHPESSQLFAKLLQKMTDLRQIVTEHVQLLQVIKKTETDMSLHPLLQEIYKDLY
row,SMILES,outcome
1,c1ccc2ncccc2c1,inactive
2,Cn1c(=O)c2[nH]cnc2n(C)c1=O,inactive
3,COCc1nnc(-c2ccc[n+]([O-])c2)n1-c1c(Cl)c(Cl)cc2[nH]c(=O)c(=O)[nH]c12,inactive
4,OCCOCCOCCO,inactive
5,CCCCCCCCCCCCCCO,inactive
6,CC1(C)C(=O)N(Cl)C(=O)N1Cl,inactive
7,CCN(CC)C(=S)SSC(=S)N(CC)CC,inactive
8,CC(C)CCCCCCOC(=O)C1CCCCC1C(=O)OCCCCCCC(C)C (stereo not given),inactive
9,C[C@@H](Oc1ccc(CNC(=O)c2cccnc2Oc2ccc3c(c2)OCO3)c(F)c1)C(=O)O,inactive
10,Cc1nccn1-c1ccc(Sc2cccc(C3(C(N)=O)CCOCC3)c2)cc1,inactive
11,C=CCc1cc(S(=O)(=O)c2ccc(O)c(CC=C)c2)ccc1O,inactive
12,c1ccc2c(c1)-c1cccc3c1c-2cc1ccccc13,inactive
13,CCc1ccc(O)c(C(C)(C)C)c1,inactive
14,OC(CCl)CCl,inactive
15,CCCCCCOC(=O)CC(CC(=O)OCCCCCC)(OC(=O)CCC)C(=O)OCCCCCC,inactive
16,OC[C@H]1O[C@@](CO)(O[C@H]2O[C@H](CO)[C@@H](O)[C@H](O)[C@H]2O)[C@@H](O)[C@@H]1O,inactive
17,C[C@]12C=CC(=O)C=C1CC[C@H]1[C@@H]3C[C@@H](O)[C@](O)(C(=O)CO)[C@@]3(C)C[C@H](O)[C@@]12F,inactive
18,NC(=O)N(O)[C@@H]1COc2cc(OCc3ccccc3)ccc21,inactive
19,CC(C)c1nnc2ccc(-c3ocnc3-c3cc(F)ccc3F)cn12,inactive
20,NC(=O)N1c2ccccc2C=Cc2ccccc21,inactive

row,SMILES,outcome
1,CCCc1ccccc1,inactive
2,O=c1[nH]cnc2c1ncn2[C@H]1CC[C@@H](CO)O1,inactive
3,CCCCCCCCCC,inactive
4,COc1cc2c(c(OC)c1OC)-c1ccc(OC)c(=O)cc1[C@@H](NC(C)=O)CC2,inactive
5,CCCCCCCC1CCC(=O)O1 (stereo not given),inactive
6,CCCCN1C(=O)[C@@H]([C@H](O)C2CCCCC2)NC(=O)C12CCN(Cc1ccc(Oc3ccc(C(=O)O)cc3)cc1)CC2,inactive
7,CCCCCCCCN(C)C,inactive
8,c1ccc(C(O[C@@H]2CCCN(CCc3ccc4c(c3)OCO4)C2)c2ccccc2)cc1,inactive
9,OC(Cn1cncn1)(Cn1cncn1)c1ccc(F)cc1F,inactive
10,CCCCOC(=O)c1ccccc1,inactive
11,CCCC(CCC)C(=O)O,inactive
12,CCCOc1ccc(S(=O)(=O)N2CCN(CC)CC2)cc1-c1nc2c(CC)n(Cc3ccccn3)nc2c(=O)[nH]1,inactive
13,O=C1CN(N=Cc2ccc([N+](=O)[O-])o2)C(=O)N1,inactive
14,COS(C)(=O)=O,inactive
15,CCOc1ccc2[nH]cc(C(=O)NCc3ccccc3)c(=O)c2n1,inactive
16,Cc1nc(-c2ccccn2)ncc1C(=O)Nn1cc(C)c2cc(F)ccc21,inactive
17,CCCCCCCC/C=C\CCCCCCCC(=O)OC[C@@H](O)[C@H]1OC[C@H](O)[C@H]1O,inactive
18,CNC(C)=O,inactive
19,CC(C)C(=O)Nc1ccc([N+](=O)[O-])c(C(F)(F)F)c1,inactive
20,NC(N)=O,inactive
